Some test systems named below: T-47D breast; BT-549 breast; MDA-MB-435 melanoma; SW-620 colon; MCF7 breast; HCT-116 colon; HCC-2998 colon; KM12 colon.
Common to all, as to assay: NCI-60 one-dose screen, 48 h (100 = growth as untreated, 0 = no growth, -100 = all killed)
Common to all, as to settings: 10 µM unless noted

The text below walks through data of PubChem BioAssay (NCI).

The panel holds about 83,000 compounds, 20% with a hit somewhere; the sample as a whole holds those more often.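 Percent growth is the endpoint: 0 to 100 indicates growth inhibition (40 means 60% inhibition), 0 means no net growth, and negative values indicate cell death.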 Values without a mark were called inactive. Active and inactive are the calls of the source. How the source made its calls: active means growth percent below 10; inactive means the rest.

With `O=C(/C=C/c1ccc(Cl)cc1)c1ccc(Cl)cc1`, the growth in the experiment on T-47D breast was 114%; in the experiment on BT-549 breast, 101%; in the experiment with MDA-MB-435 melanoma it was 80.3%; in the experiment with SW-620 colon, 88.8%; in the experiment with MCF7 breast, 16.9%; in the experiment on HCT-116 colon, 69.8%. In addition, the growth with HCC-2998 colon was 92.7%; in the experiment on KM12 colon, 83.3%.
As to `COc1nc(OC)nc(-c2cc(-c3cc(OC)c(OC)c(OC)c3)no2)n1`, the growth in the experiment on T-47D breast was 103%; with BT-549 breast, 120%; in the experiment on MDA-MB-435 melanoma it was 111%; with SW-620 colon, 102%; in the experiment on MCF7 breast it was 93.7%; with HCT-116 colon, 105%. Also, the growth was 112% in the experiment on HCC-2998 colon and 102% in the experiment on KM12 colon.
As for `COc1cc(CCNc2cnc3cc(N)cc(N)c3n2)cc(OC)c1`, the growth in the experiment with T-47D breast was 140%; with BT-549 breast, 113%; in the experiment on MDA-MB-435 melanoma it was 115%; with SW-620 colon, 111%; with MCF7 breast, 96.9%; with HCT-116 colon, 103%. Further, the growth is 139% in the experiment on HCC-2998 colon and 106% in the experiment on KM12 colon.
As for `CC1(C)NC(=S)NC1=O`, the growth with T-47D breast was 91.6%; with BT-549 breast it was 103%; in the experiment on MDA-MB-435 melanoma, 110%; in the experiment with SW-620 colon it was 96.9%; in the experiment with MCF7 breast, 99.2%; in the experiment on HCT-116 colon, 102%. In addition, the growth was 112% with HCC-2998 colon and 108% in the experiment with KM12 colon.
Turning to `CC(=O)N(N=O)c1ccc([N+](=O)[O-])cc1Cl`, the growth in the experiment on T-47D breast is 29.2%; in the experiment with BT-549 breast it was 71.7%; in the experiment on MDA-MB-435 melanoma it was 66.7%; with SW-620 colon, 71.6%; in the experiment on MCF7 breast it was 52.2%; in the experiment with HCT-116 colon, 44.9%. In addition, the growth in the experiment on HCC-2998 colon is 76.6%; in the experiment on KM12 colon, 69%.
Turning to `COC(=O)C(C)[C@H]1CC[C@@H]2[C@]1(C)CC=C1[C@]23C=C[C@]2(C[C@@H](OC(C)=O)CC[C@]12C)C(C(=O)OC)C3C(=O)OC` (some centres undefined), the growth in the experiment on T-47D breast is 78.2%; with BT-549 breast, 101%; in the experiment on MDA-MB-435 melanoma, 95.1%; in the experiment on SW-620 colon it was 102%; in the experiment with MCF7 breast, 83.9%; in the experiment with HCT-116 colon, 63.7%. Also, the growth was 91.4% with HCC-2998 colon and 92.5% in the experiment on KM12 colon.
In the case of `N#CCc1ncc(-c2ccc(C(F)(F)F)cc2)c(NC2CCCCCC2)n1`, the growth is 20.7% [100 µM] in the experiment on T-47D breast; 9.45% [100 µM] (active) in the experiment on BT-549 breast; 0.369% [100 µM] (active) in the experiment on MDA-MB-435 melanoma; 19% [100 µM] in the experiment on SW-620 colon; 18.4% [100 µM] in the experiment on MCF7 breast; 8.09% [100 µM] (active) in the experiment on HCT-116 colon. The growth was 38.1% [100 µM] in the experiment with HCC-2998 colon and 8.14% [100 µM] (active) in the experiment with KM12 colon.
`CCOc1ccc(/C=N/NC(=O)c2cccc3ccccc23)cc1OCC`: the growth in the experiment with T-47D breast is 86.1%; in the experiment with BT-549 breast, 86.5%; in the experiment with MDA-MB-435 melanoma, 111%; with SW-620 colon, 105%; in the experiment on MCF7 breast, 92.9%; in the experiment on HCT-116 colon it was 103%. For the same compound, the values for the growth in the experiment on HCC-2998 colon and in the experiment with KM12 colon were 105% and 103%, respectively.
For `CC(O)c1cc[cH-]c1.[Fe+2].c1cc[cH-]c1` (centres undefined), the growth in the experiment on T-47D breast is 101%; with BT-549 breast, 95.5%; in the experiment on MDA-MB-435 melanoma, 104%; in the experiment on SW-620 colon, 103%; with MCF7 breast, 103%; with HCT-116 colon, 94.1%. In addition, the growth was 109% in the experiment on HCC-2998 colon and 103% in the experiment with KM12 colon.
Turning to `CC(=O)NCCN`, the growth was 97.5% in the experiment with T-47D breast; 102% in the experiment on BT-549 breast; 107% in the experiment with MDA-MB-435 melanoma; 107% in the experiment with SW-620 colon; 104% in the experiment with MCF7 breast; 102% in the experiment with HCT-116 colon. The growth in the experiment on HCC-2998 colon was 97.4%; in the experiment with KM12 colon, 113%.
In the case of `COc1ccc(OC)c(Cn2cc3c(c2-c2ccccc2)CCc2cnoc2-3)c1`, the growth in the experiment on T-47D breast was 32.2%; in the experiment with BT-549 breast it was 65.3%; in the experiment with MDA-MB-435 melanoma, -17.6% (active); in the experiment on SW-620 colon, 37.4%; in the experiment on MCF7 breast it was 44.4%; with HCT-116 colon, 43.2%. In addition, the figures for the growth in the experiment on HCC-2998 colon and in the experiment on KM12 colon were 85.5% and 33.3%, respectively.
Take `COc1ccc(CN2C(=O)/C(=C\C(=O)c3ccc(OCCN4CCCCC4)cc3)c3ccccc32)cc1`: the growth with T-47D breast is 15.5%; in the experiment with BT-549 breast, 81.5%; in the experiment with MDA-MB-435 melanoma, 95%; in the experiment on SW-620 colon, -39.9% (active); in the experiment on MCF7 breast, 20.3%; with HCT-116 colon, 4.2% (active). In addition, the growth in the experiment on HCC-2998 colon is 94.9%; with KM12 colon, 89%.
`N=C(N)c1ccc(-c2ccc(-c3ccc(Cl)cc3)s2)s1`: the growth was -31.7% (active) with T-47D breast; 76.4% in the experiment with BT-549 breast; -91.4% (active) in the experiment with MDA-MB-435 melanoma; -69.5% (active) in the experiment with SW-620 colon; -66% (active) with MCF7 breast; -98.4% (active) with HCT-116 colon. The figures for the growth in the experiment on HCC-2998 colon and in the experiment on KM12 colon were -74.2% (active) and -85.3% (active), respectively.
